Reference: PubChem BioAssay (NCI)
Several values for one entry are separate records, joined by “and”; a condition that tells them apart may be missing. Identical values can stand only once. Compounds without any hit were thinned out: in the full panel of roughly 79,000, 15% have a hit. Cut-off read from the data, not from the text of the source: active = growth inhibition above about 70%; inactive = the rest.

What was measured:
[1] = NCI Yeast Anticancer Drug Screen. Data for the rad50 strain (AID 155);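 note: 0% = growth of vehicle-only cultures of the same strain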; conditions: S. cerevisiae rad50 strain growth inhibition, hits give high values; at 50.0 µM unless noted
In short: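 Vehicle-treated cultures provide the reference for the growth inhibition reported for compound-exposed, repair-deficient yeast.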

[2] = NCI Yeast Anticancer Drug Screen. Data for the mec2-1 strain (AID 157); conditions: S. cerevisiae mec2-1 strain, hits give high values; at 50.0 µM unless noted
In short: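 Compounds were applied to mec2-1 yeast cells. Their growth was then compared with that of vehicle-treated cultures to give growth inhibition.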

[3] = NCI Yeast Anticancer Drug Screen. Data for the sgs1 mgt1 strain (AID 161);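 note: 0% = growth of cultures given vehicle only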; conditions: S. cerevisiae sgs1 mgt1 strain, hits give high values; at 50.0 µM unless noted
In short: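 Growth of a repair-deficient yeast mutant was monitored after compound treatment and expressed as inhibition relative to vehicle-treated cultures.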

[4] = NCI Yeast Anticancer Drug Screen. Data for the cln2 rad14 strain (AID 165);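 note: 0% = growth equal to vehicle treated cultures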; conditions: S. cerevisiae cln2 rad14 strain, hits give high values; at 50.0 µM unless noted
In short: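 Strain: cln2 rad14 yeast, altered in cell cycle control and DNA damage repair. Read-out: growth inhibition vs vehicle.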

[5] = NCI Yeast Anticancer Drug Screen. Data for the bub3 strain (AID 167); conditions: S. cerevisiae bub3 mutant strain, hits give high values; at 50.0 µM unless noted
In short: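 Mutant yeast screening strain plus compound; vehicle-treated cultures serve as the 0% inhibition reference.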

[6] = NCI Yeast Anticancer Drug Screen. Data for the mlh1 rad18 strain (AID 175); conditions: S. cerevisiae mlh1 rad18 strain growth inhibition, hits give high values; at 50.0 µM unless noted
In short: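 A repair-deficient yeast strain is exposed to test compound, and growth is scored relative to vehicle-treated controls.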

Measured: growth inhibition

O=C(c1cccc(C(=O)N2CCOCC2)n1)N1CCOCC1
inactive: [1] -9.95% | [2] 17.1% | [3] -3.5% | [4] -19.4% | [5] 5.15% | [6] 7.15%

NC(=S)/N=C/c1c(O)c2ccccc2oc1=O
inactive: [1] -15.8% | [2] 3.95% | [3] -37.5% | [4] 3.5% | [5] -12.7% | [6] -35%

C/C=C(\C)c1cc(=O)c2c(C)cc3c(c2o1)C(OC)(OC(C)=O)c1c(O)c(C2CC(C)(N(C)C)C(OC(C)=O)C(C)O2)cc(C2CC(N(C)C)C(OC(C)=O)C(C)O2)c1C3=O (stereo not drawn)
inactive: [1] -23.9% | [2] -28.3% | [3] -30.8% | [4] 0.5% | [5] -21.6% | [6] -4.8%

CSc1ccc(NC(=O)c2ccc(Cl)cc2)cc1
inactive: [1] -13.7% | [2] -6.05% | [3] -6.45% | [4] -22.7% | [5] 5.25% | [6] -3.35%

O=c1[nH]c(=O)n(C2CC(O)C(CO)O2)cc1C#Cc1c(F)c(F)c(F)c(F)c1F (stereo not drawn)
inactive: [1] -17.2% | [2] -11.7% | [3] -16.4% | [4] 11.8% | [5] -13.8% | [6] 2.2%

CN(C)CC=C(c1ccccc1)c1ccccc1
inactive: [1] -11.9% | [2] -16.4% | [3] -3.3% | [4] -4.05% | [5] -8.85% | [6] 6.6%

CCN(CC)C(=S)SCC(=O)Nc1nc2c(s1)CCCC2
inactive: [1] -9.25% | [2] -1.25% | [3] -34.2% | [4] 3.75% | [5] 11.3% | [6] 6.9%

COc1ccc(C(=O)N2N=C(C)C(C)(C)C2(C)O)cc1 (stereo not drawn)
inactive: [1] -7.05% | [2] -23.1% | [3] -23.6% | [4] 2.5% | [5] -29.8% | [6] -1.95%

Cc1cc2ccccc2cn1
inactive: [1] 1% and 29.1% | [2] -23.1% and 16.6% | [3] 5.55% and 19.2% | [4] -30.6% and -34.1% | [5] 5.95% and 10.8% | [6] 4.75% and 24.6%

COC(=O)/C=C/c1cccnc1
inactive: [1] -16.4% | [2] -28.6% | [3] -36.1% | [4] -22.7% | [5] -10.3% | [6] -12.3%

C=CCSC(=S)Nc1nc2ccc([N+](=O)[O-])cc2s1
inactive: [1] -4.1% | [2] 8.9% | [3] 7.45% | [4] 7.8% | [5] -10.8% | [6] -5.9%

Nc1ncnc2c1c(-c1ccc(Cl)cc1)cn2-c1ccc(I)cc1
inactive: [1] 2.45% | [2] 2.45% | [3] -17.2% | [4] -7.4% | [5] -1.1% | [6] 7%

COc1cc2c(=O)[nH]c3cc(N)ccc3c2cc1N
inactive: [1] 9.6% | [2] 7.9% | [3] -4.2% | [4] -7.8% | [5] -3.95% | [6] 0.6%

Cn1c2cccc3nnc4cccc(c4c32)n1C
inactive: [1] -37.1% | [2] -9.3% | [3] -4.9% | [4] 4.2% | [5] -6.65% | [6] -11.8%

Cc1ccc(NC(=S)N2CCCC(C)C2)cc1C (stereo not drawn)
inactive: [1] -1.15% | [2] -9.85% | [3] 6.15% | [4] -7.3% | [5] 6.15% | [6] -23.6%

CN(C)N=Nc1ccc(/C=C/C(=O)O)cc1
inactive: [1] 15.2% | [2] 4.8% | [3] 11.4% | [4] 1.65% | [5] 8.55% | [6] -4.95%

Cc1cccc2ccc(-c3cc4ccccc4s3)nc12
inactive: [1] -5.95% | [2] -15.1% | [3] -3.1% | [4] -87.6% | [5] -10.2% | [6] -21.1%

CCN1CCCC(C(=O)O)(c2ccccc2)CC1 (stereo not drawn)
inactive: [1] 1.75% | [2] -11.1% | [3] -6.2% | [4] -39% | [5] -1.15% | [6] 2%

COc1ccc(C2=C(N)c3ncccc3C2=O)cc1
inactive: [1] 5.55% | [2] -5.05% | [3] 7.4% | [4] 4.65% | [5] 19.9% | [6] -70.3%

CC1(C)OC(CI)C(COS(C)(=O)=O)O1 (stereo not drawn)
inactive: [1] 3.7% | [2] 3.2% | [3] 3.7% | [4] -25.2% | [5] -11.3% | [6] -2.25%

CCOC(=N)n1c(=O)n(C2=NCCN2)c2ccccc21
inactive: [1] 0.45% | [2] 0.35% | [3] -48.5% | [4] 1.95% | [5] 22.2% | [6] -43.8%

O=[N+]([O-])c1ccccc1N1CCCCC1
inactive: [1] 23.9% | [2] 7.05% | [3] 14.9% | [4] 25.6% | [5] -4.05% | [6] 27.2%

COC(=O)N/N=C(/CCC(=O)Nc1ccc(C)c(C)c1)CC(=O)C(C)(C)C
inactive: [1] -10.8% | [2] -12.1% | [3] 8.45% | [4] 2% | [5] 19.1% | [6] -1.9%
